Results taken from PubChem BioAssay AID1159580 (chemical genetic matrix, 2015).
“And” between values parts separate entries of the source, which are not always exact repeats. Equal entries are not always repeated. In all, about 5,500 compounds went through this assay and about 2,000 (36%) were called active. About 18% were inconclusive and are not listed. No stated cut-off is given here; in the data, active means normalized growth mostly below about 0.91 (no sharp cut-off); inconclusive means no clear call, values can overlap the other calls; inactive means mostly above about 0.92. The list shows a part of the results.

Test: chemical genetic growth profiling, strain panel (AID 1159580);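 further: tested at 20 µM; growth read once vehicle control cultures reached saturation at 30 °C; 1 = growth at the plate median or of vehicle wells; lower values mean less growth of the strain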
Settings: S. cerevisiae deletion strains, growth OD

Measured: normalized growth

O=C(O)c1ccccc1OP(=O)(O)O
inactive: locus YAL021C, strain ccr4, active compounds read low 0.962 | locus YAL026C, strain drs2, active compounds read low 1.01 | locus YAL030W, strain snc1, active compounds read low 1 | locus YBL061C, strain skt5, active compounds read low 1.01 | locus YBR009C, strain hhf1, active compounds read low 1.03 | locus YBR021W, strain FUR4, active compounds read low 1.01 | locus YBR023C, strain chs3, active compounds read low 1.01 | locus YBR171W, strain sec66, active compounds read low 1.01 | locus YBR229C, strain ROT2, active compounds read low 1.01 | locus YBR231C, strain swc5, active compounds read low 1.02 | locus YBR279W, strain paf1, active compounds read low 1 | locus YCL011C, strain gbp2, active compounds read low 1.01 | locus YCL016C, strain dcc1, active compounds read low 1 | locus YCL029C, strain bik1, active compounds read low 0.994 | locus YCL061C, strain MRC1, active compounds read low 1 | locus YCL069W, strain vba3, active compounds read low 0.997 | locus YCR088W, strain abp1, active compounds read low 1.01 | locus YDL005C, strain med2, active compounds read low 1 | locus YDL035C, strain GPR1, active compounds read low 1.01 | locus YDL040C, strain nat1, active compounds read low 0.996 | locus YDL074C, strain BRE1, active compounds read low 1.02 | locus YDL101C, strain DUN1, active compounds read low 1.02 | locus YDL134C, strain PPH21, active compounds read low 1.02 | locus YDL185W, strain tfp1, active compounds read low 0.976 | locus YDL192W, strain arf1, active compounds read low 0.989 | locus YDR001C, strain nth1, active compounds read low 0.993 | locus YDR069C, strain doa4, active compounds read low 1.02 | locus YDR101C, strain arx1, active compounds read low 1.01 | locus YDR137W, strain rgp1, active compounds read low 0.987 | locus YDR150W, strain NUM1, active compounds read low 1.01 | locus YDR159W, strain sac3, active compounds read low 1.02 | locus YDR162C, strain NBP2, active compounds read low 1.02 | locus YDR195W, strain ref2 1.01 | locus YDR297W, strain sur2, active compounds read low 1 | locus YDR318W, strain mcm21, active compounds read low 0.992 | locus YDR334W, strain swr1, active compounds read low 1 | locus YDR335W, strain msn5, active compounds read low 1.01 | locus YDR388W, active compounds read low 0.987 | locus YDR392W, strain spt3, active compounds read low 0.979 | locus YDR502C, strain sam2, active compounds read low 0.994 | locus YEL003W, strain gim4, active compounds read low 1.01 | locus YEL037C, strain rad23, active compounds read low 0.997 | locus YEL061C, strain CIN8 (second series), active compounds read low 1.01 | locus YEL061C, strain CIN8, active compounds read low 1.01 | locus YER015W, strain faa2, active compounds read low 1.01 | locus YER016W, strain bim1, active compounds read low 1 | locus YER110C, active compounds read low 0.992 | locus YER111C, strain swi4, active compounds read low 1.01 | locus YER155C, strain BEM2 (second series), active compounds read low 1.05 | locus YER155C, strain BEM2, active compounds read low 1.01 | locus YER167W, strain BCK2, active compounds read low 1.01 | locus YFR010W, strain ubp6, active compounds read low 1.03 | locus YGL078C, strain dbp3, active compounds read low 0.997 | locus YGL086W, strain mad1, active compounds read low 0.996 | locus YGL167C, strain pmr1, active compounds read low 1.01 | locus YGL173C, strain kem1, active compounds read low 1.01 | locus YGL227W, strain vid30, active compounds read low 1.01 | locus YGL240W, strain doc1, active compounds read low 1.02 | locus YGL248W, strain PDE1, active compounds read low 1.02 | locus YGL253W, strain hxk2, active compounds read low 1.04 | locus YGR135W, strain pre9, active compounds read low 0.988 | locus YGR252W, strain gcn5, active compounds read low 0.97 | locus YHR013C, strain ard1, active compounds read low 0.997 | locus YHR027C, strain rpn1, active compounds read low 1 | locus YHR030C, strain SLT2, active compounds read low 1.01 and 0.96 | locus YHR079C, strain IRE1 (second series), active compounds read low 0.996 | locus YHR079C, strain IRE1, active compounds read low 0.95 | locus YHR094C, strain hxt1, active compounds read low 0.991 | locus YHR129C, strain ARP1, active compounds read low 1.01 | locus YHR142W, strain chs7, active compounds read low 0.958 | locus YHR200W, strain rpn10, active compounds read low 0.995 | locus YIL066C, strain RNR3, active compounds read low 1.02 | locus YIL073C, strain SPO22, active compounds read low 0.999 | locus YIL125W, strain kgd1, active compounds read low 0.987 | locus YIR030C, strain dcg1, active compounds read low 0.995 | locus YJL092W, strain hpr5, active compounds read low 1 | locus YJL095W, strain BCK1 (second series), active compounds read low 1 | locus YJL095W, strain BCK1, active compounds read low 1.03 and 0.973 | locus YJL115W, strain asf1, active compounds read low 0.99 | locus YJL129C, strain trk1, active compounds read low 1 | locus YJL134W, strain LCB3, active compounds read low 1 | locus YJL154C, strain vps35, active compounds read low 0.996 | locus YJL164C, strain tpk1, active compounds read low 0.981 | locus YJL166W, strain qcr8, active compounds read low 1.01 | locus YJL168C, strain set2, active compounds read low 0.986 | locus YJL187C, strain SWE1 (second series), active compounds read low 1.02 | locus YJL187C, strain SWE1, active compounds read low 0.997 | locus YJR043C, strain POL32, active compounds read low 1.01
